Reference: PubChem BioAssay (NCATS)
Several values for one entry are separate records, joined by “and”; a condition that tells them apart may be missing. Equal entries are not always repeated. Inconclusive results are not listed. Activity calls are given as the source filed them. Unless noted, calls follow the shape of the dose curve; as a rule, active = well fitted curve in the direction sought with a large enough effect; inconclusive = small, poorly fitted or top-dose-only effect, or another doubt; inactive = no such curve, though single readings can be large; an effect the other way counts as inactive or inconclusive.

Tests used:
[1] = Cell Viability - LYMP2-013 (AID 970);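 also: series mostly up to about 92 µM; 0% = DMSO only and full inhibition = tetraoctylammonium bromide control; nearly all actives have a fitted effect of over 55% in size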
Procedure, shortened: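 Human lymphoblastoid LYMP2-013 cells, 2500/well, treated 24 h at 37 C in complete medium; viability as intracellular ATP by CellTiter-Glo luminescence after 30 min. AC50 from Hill fits of qHTS concentration-response.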

[2] = Cell Viability - LYMP2-017 (AID 972); also: series mostly up to about 92 µM; % is scaled to controls: 0 for no effect and ±100 for the full control effect; nearly all actives have a fitted effect of over 55% in size
Procedure, shortened: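 LYMP2-017 human lymphoblastoid cells (2500/well) settled 5 hr at 37 C, then exposed to compound 24 hr at 37 C in complete medium. Viability taken as intracellular ATP by CellTiter-Glo luminescence after 30 min at RT; AC50 from Hill fits.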

[3] = Cell Viability - LYMP2-019 (AID 973);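 also: 0% = DMSO alone and full effect = 92 µM tetraoctylammonium bromide; nearly all actives have a fitted effect of over 55% in size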
Procedure, shortened: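 Human lymphoblastoid LYMP2-019 cells (2500/well) preincubated 5 h at 37 C, then treated 24 h at 37 C in complete medium. Viability by CellTiter-Glo ATP luminescence after 30 min at room temperature; AC50 from Hill fits.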

[4] = Cell Viability - LYMP2-021 (AID 974);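 also: compound exposure lasts 24 hours at 37 °C; % is scaled to controls: 0 for no effect and ±100 for the full control effect; nearly all actives have a fitted effect of over 55% in size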
Procedure, shortened: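 Human lymphoblastoid LYMP2-021 cells, 2500/well in complete medium, treated 24 hours at 37 C. Intracellular ATP by CellTiter-Glo luminescence (30 min, RT); AC50 from Hill fits of concentration-response.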

[5] = Cell Viability - LYMP2-023 (AID 975)
Procedure, shortened: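 LYMP2-023 human lymphoblastoid cells, 2500/well, preincubated 5 hr at 37 C, then compound-treated 24 hr at 37 C in complete medium. CellTiter-Glo luminescence (ATP) after 30 min at room temperature; AC50 from Hill-equation fits; tetraoctylammonium bromide positive control.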

[6] = Cell Viability - LYMP2-002 (AID 977);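 also: series mostly up to about 92 µM; plate controls were DMSO only for no effect and 92 µM tetraoctylammonium bromide for full effect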
Procedure, shortened: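 Luminescent ATP readout (CellTiter-Glo, 30 min room temperature) after 24 h compound exposure at 37 C of a human lymphoblastoid line, 2500 cells/well. AC50 values derived by standard Hill fitting of qHTS concentration-response data.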

[7] = Cell Viability - LYMP2-006 (AID 978); also: series mostly up to about 92 µM; % is scaled to controls: 0 for no effect and ±100 for the full control effect; nearly all actives have a fitted effect of over 60% in size
Procedure, shortened: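 Human lymphoblastoid cells, 2500 per well, were preincubated 5 hr at 37 C, then exposed to compounds for 24 hr at 37 C in complete medium. Viability was read as intracellular ATP by CellTiter-Glo luminescence; AC50 from Hill-equation fits of qHTS concentration-response data.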

[8] = Cell Viability - LYMP2-007 (AID 979);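 also: cells exposed to compound for 24 h before reading; 0% = DMSO only and the negative end = 92 µM tetraoctylammonium bromide; nearly all actives have a fitted effect of over 60% in size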
Procedure, shortened: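 Human lymphoblastoid LYMP2-007 cells (2500/well) preincubated 5 h at 37 C, then treated 24 h at 37 C in complete medium. Viability by CellTiter-Glo ATP luminescence after 30 min at room temperature; AC50 from Hill fits.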

[9] = Cell Viability - LYMP2-008 (AID 980); also: % is scaled to controls: 0 for no effect and ±100 for the full control effect; nearly all actives have a fitted effect of over 60% in size
Procedure, shortened: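 LYMP2-008 lymphoblastoid cells (2500/well) plated 5 h, then treated 24 h at 37 C in complete medium. Viability read as intracellular ATP by CellTiter-Glo luminescence after 30 min at room temperature; AC50 from Hill fits.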

[10] = Cell Viability - LYMP2-010 (AID 981)
Procedure, shortened: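 Human lymphoblastoid LYMP2-010 cells (2500/well) treated 24 h at 37 C in complete medium; viability read as intracellular ATP by CellTiter-Glo luminescence. AC50 from Hill fits of concentration-response data; tetraoctylammonium bromide positive control.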

[11] = Cell Viability - LYMP2-012 (AID 982)
[12] = Cell Viability - LYMP2-014 (AID 983);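 also: series mostly up to about 92 µM; plate controls were DMSO only for no effect and 92 µM tetraoctylammonium bromide for full effect; nearly all actives have a fitted effect of over 50% in size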
Procedure, shortened: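 LYMP2-014 human lymphoblastoid cells, 2500/well, treated 24 h at 37 C in complete medium; viability by CellTiter-Glo ATP luminescence after 30 min at room temperature. AC50 from Hill fits of qHTS concentration-response; tetraoctylammonium bromide positive control.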

[13] = Cell Viability - LYMP2-016 (AID 984)
Procedure, shortened: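 Human lymphoblastoid cells (LYMP2-016), 2500/well in complete medium, preincubated 5 hr at 37 C, then compound-treated 24 hr at 37 C. Intracellular ATP read by CellTiter-Glo luminescence after 30 min at room temperature; AC50 from Hill-equation concentration-response fits.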

[14] = Cell Viability - LYMP2-018 (AID 985);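 also: plate controls were DMSO only for no effect and tetraoctylammonium bromide at 92 µM for full effect; nearly all actives have a fitted effect of over 50% in size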
Procedure, shortened: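 Human lymphoblastoid LYMP2-018 cells, 2500/well, settled 5 hr at 37 C then exposed to compound 24 hr at 37 C; intracellular ATP measured by CellTiter-Glo luminescence. AC50 from Hill-equation concentration-response fits.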

[15] = Cell Viability - LYMP2-020 (AID 986)
Procedure, shortened: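 Human lymphoblastoid LYMP2-020 cells (2500/well) preincubated 5 h at 37 C, then treated 24 h at 37 C. Viability measured as intracellular ATP by CellTiter-Glo luminescence after 30 min at room temperature; AC50 from Hill fits.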

[16] = Cell Viability - LYMP2-022 (AID 987)
Procedure, shortened: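 LYMP2-022 lymphoblastoid cells (2500/well, complete medium) were treated with compounds for 24 hours at 37 C; intracellular ATP was then read by CellTiter-Glo luminescence after 30 min at room temperature. AC50 values were derived from Hill-equation fits.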

[17] = Cell Viability - LYMP2-024 (AID 988);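 also: plate controls were DMSO only for no effect and 92 µM tetraoctylammonium bromide for full effect; nearly all actives have a fitted effect of over 60% in size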
Procedure, shortened: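 Human lymphoblastoid LYMP2-024 cells (2500/well) rested 5 hr, then treated with compound for 24 hr at 37 C in complete medium. Viability was measured as intracellular ATP by CellTiter-Glo luminescence. AC50 values came from Hill-equation fits.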

[18] = Cell Viability - LYMP2-026 (AID 989); also: % is scaled to controls: 0 for no effect and ±100 for the full control effect; nearly all actives have a fitted effect of over 50% in size
Procedure, shortened: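 Human lymphoblastoid LYMP2-026 cells, 2500/well, exposed to compound 24 h at 37 C in complete medium. Viability as intracellular ATP by CellTiter-Glo luminescence; AC50 from Hill fits of qHTS concentration-response.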

[19] = Cell Viability - LYMP1-002 - Assay at 24 hr (AID 993); also: % is scaled to controls: 0 for no effect and ±100 for the full control effect
Procedure, shortened: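 Human lymphoblastoid LYMP1-002 cells (2500/well) treated 24 h at 37 °C; viability as intracellular ATP by CellTiter-Glo luminescence. Tetraoctylammonium bromide as positive control; AC50 from Hill-equation fits of qHTS concentration-response.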

[20] = molecular target: Glucocorticoid receptor (Homo sapiens) (UniProt P04150); assay: qHTS assay for small molecule agonists of glucocorticoid receptor signaling (AID 588532; active = well fitted curve in the direction sought with a large enough effect in the signal ratio, with a control signal flat; the % refers to the signal ratio;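 also: 100% = dexamethasone at 0.1 µM and 0% = DMSO only wells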); conditions: HeLa MMTV-bla, beta-lactamase ratio, agonist, 18 h; stronger effect = higher value; percent of dexamethasone control, DMSO zero
Procedure, shortened: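 MMTV-bla HeLa, beta-lactamase reporter; medium with 1% charcoal/dextran-stripped FBS; cpds up to 92 uM, 18 h, 37 C; CCF4 readout 460/530 nm; Hill fit → EC50, efficacy vs 0.1 uM dexamethasone = 100%.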

[21] = qHTS assay for small molecule antagonists of retinoid X receptor alpha signaling (AID 588546; active = well fitted inhibition curve with a large enough effect in the signal ratio, with a control signal flat, not every such curve was filed as active; the % refers to the signal ratio;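 also: cells stimulated with 9-cis-retinoic acid as agonist; % is scaled to controls: 0 for no effect and ±100 for the full control effect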); conditions: HEK293T RXRa-UAS-bla, beta-lactamase ratio, antagonist mode; measured here: W530 green channel, cytotoxicity proxy
Procedure, shortened: (§1)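 Beta-lactamase reporter inhibition, read as CCF4 fluorescence ratio (ex 405, em 460/530 nm) after 2 h at RT. HEK293T UAS-bla cells, 2500/well, were stimulated with 9-cis-RA at 500 or 100 nM final alongside test compound for 18 h at 37 C.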

[22] = molecular target: Retinoic acid receptor RXR-alpha (Homo sapiens) (UniProt P19793); assay: as above; conditions: HEK293T RXRa-UAS-bla, beta-lactamase ratio, antagonist mode
Procedure, shortened: as §1

[23] = qHTS assay for small molecule disruptors of the mitochondrial membrane potential - 1 hr assay (AID 651754; calls by dose curve; also: % is scaled to controls: 0 for no effect and ±100 for the full control effect; nearly all actives have a fitted effect of over 35% in size)
Procedure, shortened: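 HepG2 cells, attached overnight, were exposed to compound for 1 hr at 37C, then stained 30 min with a potentiometric dye. Ratio of red aggregate (590nm) to green monomer (535nm) fluorescence reports membrane potential; collapse shifts signal toward green.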

[24] = qHTS assay for small molecule disruptors of the mitochondrial membrane potential - 5 hr assay (AID 651755; calls by dose curve; also: % is scaled to controls: 0 for no effect and ±100 for the full control effect; nearly all actives have a fitted effect of over 40% in size)
Procedure, shortened: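 HepG2 cells, attached overnight at 37C, were exposed to compound or DMSO for 5 hr at 37C, 5% CO2. Mito-MPS dye was then added for 30 min, and fluorescence read at 490/535 nm (monomers) and 540/590 nm (aggregates).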

[25] = molecular target: Tumor necrosis factor (Homo sapiens) (UniProt P01375); assay: qHTS assay to identify small molecules that stimulate Tumor Necrosis Factor-alpha (TNF-alpha) secretion (AID 651757; active = well fitted curve in the direction sought with a large enough effect in the signal ratio; the % refers to the signal ratio; also: 0% is about no effect)
Procedure, shortened: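 THP-1 cells (3000/well) exposed to compounds 17 hrs at 37 C. Secreted TNF-alpha detected by HTRF with cryptate- and XL665-labeled anti-TNF-alpha antibodies after 3 hr at room temperature.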

[26] = qHTS assay for environmental chemicals that activate the Aryl hydrocarbon Receptor (AhR) signaling pathway (AID 651777); conditions: 1A2-DRE human hepatoma cells, luciferase, 24 h; activation: stronger effect = higher value; also: % of control where 0% means no effect; nearly all actives have a fitted effect of over 15% in size
Procedure, shortened: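 Concentration–response screening used 1,200 1A2-DRE cells per well, 24 hr compound exposure (37 C, 5% CO2), and One-Glo luminescence as the AhR-driven CYP1A2 reporter signal.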

[27] = molecular target: Peroxisome proliferator-activated receptor alpha (Homo sapiens) (UniProt Q07869); assay: qHTS assay for small molecule agonists of the peroxisome proliferator-activated receptor alpha (PPARalpha) signaling pathway (AID 651778); conditions: PathHunter PPARalpha complementation, chemiluminescence, 6 h; max response: stronger effect = higher value; also: % of control where 0% means no effect
Procedure, shortened: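 Cells plated at 2,000/well and held overnight at 37 C, 5% CO2, then compound added by pin tool for 6 hr; after PathHunter detection reagent and 60 min at room temperature, chemiluminescence from enzyme complementation was read.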

[28] = qHTS assay for small molecule antagonists of the retinoid-related orphan receptor gamma (ROR-gamma) signaling pathway - cell viability counter screen (AID 720652; active = well fitted curve in the direction sought with a large enough effect in the repeat runs; an effect the other way counts as inactive or inconclusive;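 also: CHO reporter cells with doxycycline-induced ROR-gamma expression; series mostly up to about 92 µM; compound exposure lasted 16 hr before ATP read; % is scaled to controls: 0 for no effect and ±100 for the full control effect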)
Procedure, shortened: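 CHO cells carrying TET-inducible ROR and RORE-luciferase reporter, plated 5 hr, then dosed with compound plus doxycycline. After 16 hr at 37 C, viability read as intracellular ATP by CellTiter-Glo luminescence.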

[29] = qHTS assay for small molecule agonists of the antioxidant response element (ARE) signaling pathway measured by Nrf2-dependant transcriptional activity - cell viability counter screen (AID 720653; active = well fitted curve in the direction sought with a large enough effect in the repeat runs; an effect the other way counts as inactive or inconclusive; also: % is scaled to controls: 0 for no effect and ±100 for the full control effect); conditions: ARE-bla HepG2 viability, CellTiter-Glo ATP luminescence, 16 h; max response: stronger effect = lower value
Procedure, shortened: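 ARE-bla HepG2 cells (2,000/well) rested 5 hrs at 37C/5% CO2, then exposed to compounds in DMSO for 16 hrs. Viability was read in the same wells as intracellular ATP by luminescence, 30 min at room temperature after reagent addition.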

[30] = qHTS assay for cell viability of HEK293 cells (AID 743288); conditions: ATP luminescence (CellTiter-Glo), 18 h; max response: stronger effect = lower value; also: % is scaled to controls: 0 for no effect and ±100 for the full control effect; nearly all actives have a fitted effect of over 50% in size
Procedure, shortened: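 Parental HEK293 cells were seeded at 2,000 cells/well, rested at least 5 h at 37 C, then exposed to compounds in DMSO for 18 h at 37 C. Viability was read as ATP-dependent luciferase luminescence after 30 min at room temperature.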

[31] = qHTS assay for cell viability of the p53RE-bla HCT-116 cell line (AID 743292)
Procedure, shortened: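 Compound-exposed HCT-116 (p53RE-bla) cells, 4,000 per well, were kept 16 h at 37 C following a 5 h preincubation. Cell number was estimated from total ATP by CellTiter-Glo luminescence read after 30 min at room temperature.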

[32] = molecular target: Rap guanine nucleotide exchange factor 3 (Homo sapiens) (UniProt O95398); assay: Confirmatory qHTS for agonist of cAMP-regulated guanine nucleotide exchange factor 3 (EPAC1) (AID 1645881);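 also: EPAC1 catalysed release of BODIPY-GDP from Rap1B seen as fluorescence loss; 100% = effect of cAMP agonist control; nearly all actives have a fitted effect of over 75% in size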
[33] = molecular target: Rap guanine nucleotide exchange factor 4 (Homo sapiens) (UniProt Q8WZA2); assay: Confirmatory qHTS for agonist of cAMP-regulated guanine nucleotide exchange factor 4 (EPAC2) (AID 1645884);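 also: nucleotide exchange releases bodipy-GDP from Rap1 and this lowers its fluorescence; % is scaled to controls: 0 for no effect and ±100 for the full control effect; nearly all actives have a fitted effect of over 65% in size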
[34] = molecular target: Rap guanine nucleotide exchange factor 3 (Homo sapiens) (UniProt O95398); assay: Counterscreen qHTS for antagonist of cAMP-regulated guanine nucleotide exchange factor 3 (EPAC1) (AID 1645888);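 also: fluorescence loss as bound BODIPY-GDP is released from Rap1B; % of control where 0% means no effect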
Procedure, shortened: (§2)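 Measured: fluorescence of BODIPY-GDP bound to Rap1B, which falls as exchange proceeds. Conditions include 50 uM competing GDP, 5 and 30 min reads, and a later cAMP challenge for antagonist detection.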

[35] = molecular target: Rap guanine nucleotide exchange factor 3 (Homo sapiens) (UniProt O95398); assay: Counterscreen qHTS for agonist of cAMP-regulated guanine nucleotide exchange factor 3 (EPAC1) (AID 1645889); also: % of control where 0% means no effect; nearly all actives have a fitted effect of over 40% in size
Procedure, shortened: as §2

[36] = molecular target: Nuclear receptor subfamily 1 group I member 2 (Rattus norvegicus) (UniProt Q9R1A7); assay: qHTS assay for small molecule activators of the rat pregnane X receptor (rPXR) signaling pathway (AID 651751; call rule not given here; also: 0% is about no effect); conditions: rPXR reporter cells, luciferase (One-Glo), 24 h
[37] = qHTS assay for small molecule activators of the human pregnane X receptor (PXR) signaling pathway (AID 720659; call rule not given here; also: 0% is about no effect)

Chain of Glucocorticoid receptor (Homo sapiens) (P04150 whole entry, looked up): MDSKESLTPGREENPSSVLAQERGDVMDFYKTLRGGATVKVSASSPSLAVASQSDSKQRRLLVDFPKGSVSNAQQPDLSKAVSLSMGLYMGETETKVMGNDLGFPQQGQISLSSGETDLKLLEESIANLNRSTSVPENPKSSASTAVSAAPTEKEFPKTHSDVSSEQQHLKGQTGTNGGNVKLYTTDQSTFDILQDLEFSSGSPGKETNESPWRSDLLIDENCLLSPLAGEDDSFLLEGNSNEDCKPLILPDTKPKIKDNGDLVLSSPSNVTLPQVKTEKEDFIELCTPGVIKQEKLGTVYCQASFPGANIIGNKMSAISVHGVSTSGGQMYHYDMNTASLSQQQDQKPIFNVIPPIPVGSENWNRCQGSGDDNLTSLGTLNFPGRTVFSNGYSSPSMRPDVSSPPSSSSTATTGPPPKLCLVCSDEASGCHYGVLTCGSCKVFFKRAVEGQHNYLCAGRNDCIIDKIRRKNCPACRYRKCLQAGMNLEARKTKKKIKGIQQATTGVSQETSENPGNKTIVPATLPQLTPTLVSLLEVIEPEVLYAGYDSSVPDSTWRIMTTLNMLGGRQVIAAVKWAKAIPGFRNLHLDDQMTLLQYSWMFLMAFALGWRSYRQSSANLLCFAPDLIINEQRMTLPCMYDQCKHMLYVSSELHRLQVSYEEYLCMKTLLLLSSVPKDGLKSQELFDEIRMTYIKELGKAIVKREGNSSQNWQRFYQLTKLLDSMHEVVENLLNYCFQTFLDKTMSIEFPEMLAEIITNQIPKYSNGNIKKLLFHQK
Chain of Nuclear receptor subfamily 1 group I member 2 (Rattus norvegicus) (Q9R1A7 whole entry, looked up): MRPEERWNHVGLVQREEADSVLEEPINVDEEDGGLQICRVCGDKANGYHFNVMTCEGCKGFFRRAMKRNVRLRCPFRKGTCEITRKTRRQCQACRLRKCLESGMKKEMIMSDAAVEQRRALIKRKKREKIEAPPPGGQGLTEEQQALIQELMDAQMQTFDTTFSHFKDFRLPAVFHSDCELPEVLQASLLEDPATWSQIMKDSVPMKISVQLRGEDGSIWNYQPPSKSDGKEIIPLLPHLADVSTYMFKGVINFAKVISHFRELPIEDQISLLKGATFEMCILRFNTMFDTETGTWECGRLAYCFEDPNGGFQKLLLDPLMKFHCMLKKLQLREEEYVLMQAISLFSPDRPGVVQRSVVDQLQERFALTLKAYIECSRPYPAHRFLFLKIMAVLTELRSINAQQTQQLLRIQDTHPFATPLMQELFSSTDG
Chain of Peroxisome proliferator-activated receptor alpha (Homo sapiens) (Q07869 whole entry, looked up): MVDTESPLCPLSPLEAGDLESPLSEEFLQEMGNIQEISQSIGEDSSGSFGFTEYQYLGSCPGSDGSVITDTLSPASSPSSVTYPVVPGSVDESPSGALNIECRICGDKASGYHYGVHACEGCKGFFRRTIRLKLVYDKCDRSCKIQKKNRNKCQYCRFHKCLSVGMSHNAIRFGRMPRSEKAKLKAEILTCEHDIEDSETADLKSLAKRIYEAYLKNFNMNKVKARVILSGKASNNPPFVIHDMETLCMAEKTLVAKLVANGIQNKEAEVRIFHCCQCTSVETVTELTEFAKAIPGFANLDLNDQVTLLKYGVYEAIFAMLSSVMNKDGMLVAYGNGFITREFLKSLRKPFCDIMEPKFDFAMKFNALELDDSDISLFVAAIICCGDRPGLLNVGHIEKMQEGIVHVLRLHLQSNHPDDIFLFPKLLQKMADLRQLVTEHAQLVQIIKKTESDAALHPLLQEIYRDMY
Chain of Retinoic acid receptor RXR-alpha (Homo sapiens) (P19793 whole entry, looked up): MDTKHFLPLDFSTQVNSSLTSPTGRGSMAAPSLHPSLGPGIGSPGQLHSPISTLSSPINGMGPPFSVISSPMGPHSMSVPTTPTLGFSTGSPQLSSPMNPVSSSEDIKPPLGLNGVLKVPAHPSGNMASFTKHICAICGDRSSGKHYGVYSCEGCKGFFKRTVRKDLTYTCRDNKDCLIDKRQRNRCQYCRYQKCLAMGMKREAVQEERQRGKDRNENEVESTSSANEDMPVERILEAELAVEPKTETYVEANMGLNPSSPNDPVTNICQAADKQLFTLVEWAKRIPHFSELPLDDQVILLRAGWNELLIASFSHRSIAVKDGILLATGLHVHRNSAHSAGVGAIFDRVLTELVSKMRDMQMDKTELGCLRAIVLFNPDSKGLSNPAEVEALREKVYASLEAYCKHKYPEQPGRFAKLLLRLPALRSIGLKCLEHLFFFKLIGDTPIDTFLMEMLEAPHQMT
Chain of Rap guanine nucleotide exchange factor 3 (Homo sapiens) (O95398 whole entry, looked up): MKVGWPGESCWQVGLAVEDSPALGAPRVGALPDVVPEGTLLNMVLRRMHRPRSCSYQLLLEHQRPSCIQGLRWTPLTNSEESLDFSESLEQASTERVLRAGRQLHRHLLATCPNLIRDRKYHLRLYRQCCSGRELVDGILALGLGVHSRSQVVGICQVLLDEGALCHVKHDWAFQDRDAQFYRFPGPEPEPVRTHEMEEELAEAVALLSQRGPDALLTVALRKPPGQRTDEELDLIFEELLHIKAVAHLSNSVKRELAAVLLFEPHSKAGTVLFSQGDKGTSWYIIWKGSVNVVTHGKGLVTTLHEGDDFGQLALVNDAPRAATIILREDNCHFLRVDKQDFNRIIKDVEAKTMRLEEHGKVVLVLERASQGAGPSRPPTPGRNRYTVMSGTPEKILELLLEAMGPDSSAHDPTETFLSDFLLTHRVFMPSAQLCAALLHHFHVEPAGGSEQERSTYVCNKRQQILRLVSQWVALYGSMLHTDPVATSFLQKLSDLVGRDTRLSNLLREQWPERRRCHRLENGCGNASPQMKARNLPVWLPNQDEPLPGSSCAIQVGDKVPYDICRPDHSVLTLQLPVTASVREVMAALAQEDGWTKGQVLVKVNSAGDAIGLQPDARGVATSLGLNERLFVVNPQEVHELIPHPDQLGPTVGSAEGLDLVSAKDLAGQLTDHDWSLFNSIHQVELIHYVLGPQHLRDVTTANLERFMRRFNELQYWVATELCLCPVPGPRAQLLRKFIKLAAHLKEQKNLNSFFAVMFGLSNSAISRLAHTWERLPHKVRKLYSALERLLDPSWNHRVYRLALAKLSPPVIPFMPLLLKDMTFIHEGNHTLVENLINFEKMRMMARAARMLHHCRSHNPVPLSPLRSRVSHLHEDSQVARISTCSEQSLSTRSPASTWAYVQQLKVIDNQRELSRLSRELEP
Chain of Rap guanine nucleotide exchange factor 4 (Homo sapiens) (Q8WZA2 whole entry, looked up): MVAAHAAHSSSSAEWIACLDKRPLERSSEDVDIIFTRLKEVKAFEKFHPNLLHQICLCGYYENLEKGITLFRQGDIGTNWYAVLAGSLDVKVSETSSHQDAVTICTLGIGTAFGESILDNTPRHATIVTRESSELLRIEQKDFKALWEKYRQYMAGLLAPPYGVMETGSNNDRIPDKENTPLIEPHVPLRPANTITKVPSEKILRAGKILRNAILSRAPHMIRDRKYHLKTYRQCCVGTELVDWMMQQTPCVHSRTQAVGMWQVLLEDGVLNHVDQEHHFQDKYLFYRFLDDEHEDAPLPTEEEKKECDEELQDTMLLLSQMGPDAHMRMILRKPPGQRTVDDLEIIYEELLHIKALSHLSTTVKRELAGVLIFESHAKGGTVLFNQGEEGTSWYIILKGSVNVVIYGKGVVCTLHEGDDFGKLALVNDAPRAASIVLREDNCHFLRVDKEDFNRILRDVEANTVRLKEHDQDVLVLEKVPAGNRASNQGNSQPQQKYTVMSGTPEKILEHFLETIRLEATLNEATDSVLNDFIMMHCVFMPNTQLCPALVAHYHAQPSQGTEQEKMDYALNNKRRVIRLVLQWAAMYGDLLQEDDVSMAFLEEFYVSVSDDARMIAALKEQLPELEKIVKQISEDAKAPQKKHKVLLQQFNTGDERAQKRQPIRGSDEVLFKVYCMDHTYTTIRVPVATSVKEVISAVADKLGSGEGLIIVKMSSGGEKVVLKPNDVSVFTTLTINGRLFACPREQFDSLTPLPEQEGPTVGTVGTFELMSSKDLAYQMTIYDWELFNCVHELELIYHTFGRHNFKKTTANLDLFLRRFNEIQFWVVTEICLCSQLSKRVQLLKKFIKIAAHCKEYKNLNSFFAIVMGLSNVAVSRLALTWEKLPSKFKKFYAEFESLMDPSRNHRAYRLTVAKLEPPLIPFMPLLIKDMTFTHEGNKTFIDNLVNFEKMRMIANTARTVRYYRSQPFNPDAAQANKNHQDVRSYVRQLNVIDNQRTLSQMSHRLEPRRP
Chain of Tumor necrosis factor (Homo sapiens) (P01375 whole entry, looked up): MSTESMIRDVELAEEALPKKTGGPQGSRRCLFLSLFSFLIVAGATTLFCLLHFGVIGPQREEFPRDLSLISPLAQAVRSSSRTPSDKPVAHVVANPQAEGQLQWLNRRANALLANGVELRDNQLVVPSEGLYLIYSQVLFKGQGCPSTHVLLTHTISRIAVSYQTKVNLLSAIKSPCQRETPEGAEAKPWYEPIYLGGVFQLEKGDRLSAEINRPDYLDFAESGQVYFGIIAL

C[C@H](CCC(=O)O)[C@H]1CC[C@H]2[C@@H]3CC[C@@H]4C[C@H](O)CC[C@]4(C)[C@H]3CC[C@]12C
active: Potency [31] 31.6 µM and 35.5 µM
inactive: Potency [1] | Potency [2] | Potency [3] | Potency [4] | Potency [5] | Potency [6] | Potency [7] | Potency [8] | Potency [9] | Potency [10] | Potency [11] | Potency [12] | Potency [13] | Potency [14] | Potency [15] | Potency [16] | Potency [17] | Potency [18] | Potency [19] | activation [20] -9.27% and -13.3% | max response [22] -5.6% and -21.5% | Potency [23] | Potency [24] | outcome [25] | activation [26] 1.31% and 0.102% | max response [27] 2.21% and -0.262% | Potency [28] | max response [29] 1.28% and 4.08% | max response [30] -8.43% and -9.1% | Potency [32] | Potency [33] | Potency [34] | Potency [35] | max response [36] 6.51% and -5.67% | outcome [37]
21.6% and 12.2%: max response [21]
